Shown are actives, neighbours in structure and some others; about 9.4% of the full set was active somewhere.
ELG1 DNA repair: qHTS screen for small molecules that inhibit ELG1-dependent DNA repair in human embryonic kidney (HEK293T) cells expressing luciferase-tagged ELG1; HEK293T ELG1-luciferase reporter, luminescence, 16 h; DNA damage induced by 5-fluorouridine; Potency, µM (highest dose often 46.1 µM), for the others: at the highest dose activity change, negative = inhibition, usual class: inhibitors; 330,000 tested, 2.3% active; note: % is set by controls: 0 for no effect and ±100 for the full control effect; nearly all actives have a fitted effect of over 55% in size
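5-Fluorouridine DNA damage + compound/DMSO, 2,000 cells/well, 16 h, 37 °C/5% CO2. ONE-Glo, 30 min RT, luminescence. Readout = decrease in reporter signal.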
Rab9 promoter act: qHTS Assay for Rab9 Promoter Activators | Huh7 Rab9 promoter-luciferase reporter, luminescence, 24 h | Potency, µM (titrated, usually from 9.22 µM), for inactives: at the top dose activation, negative = inhibition, most hits filed as activators | 320,000 tested, 2.8% active | AID 485297, 2010; note: % of control where 0% means no effect; nearly all actives have a fitted effect of over 60% in size
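Quantitative HTS format; Huh7 Rab9-luciferase reporter cells (1500/well) receive compound 2 h post-plating, incubate 24 h at 37 °C, then get luciferase reagent for 10 min before luminescence reading.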
FLuc modulator: qHTS profiling assay for firefly luciferase inhibitor/activator using purifed enzyme and Km concentrations of substrates (counterscreen for miR-21 project); 360,000 tested, 6.9% active; Potency, µM (doses to about 57.5 µM), inactives show top-dose activity change, negative = inhibition, hits mostly inhibitors; AID 588342, 2011; purified FLuc, Km substrates, luminescence inhibition; Luciferin 4-monooxygenase (Photinus pyralis), P08659;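 note: plate controls were vehicle for no effect and reference inhibitor for full effect; nearly all actives have a fitted effect of over 55% in size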
Target sequence (P08659 whole entry, looked up): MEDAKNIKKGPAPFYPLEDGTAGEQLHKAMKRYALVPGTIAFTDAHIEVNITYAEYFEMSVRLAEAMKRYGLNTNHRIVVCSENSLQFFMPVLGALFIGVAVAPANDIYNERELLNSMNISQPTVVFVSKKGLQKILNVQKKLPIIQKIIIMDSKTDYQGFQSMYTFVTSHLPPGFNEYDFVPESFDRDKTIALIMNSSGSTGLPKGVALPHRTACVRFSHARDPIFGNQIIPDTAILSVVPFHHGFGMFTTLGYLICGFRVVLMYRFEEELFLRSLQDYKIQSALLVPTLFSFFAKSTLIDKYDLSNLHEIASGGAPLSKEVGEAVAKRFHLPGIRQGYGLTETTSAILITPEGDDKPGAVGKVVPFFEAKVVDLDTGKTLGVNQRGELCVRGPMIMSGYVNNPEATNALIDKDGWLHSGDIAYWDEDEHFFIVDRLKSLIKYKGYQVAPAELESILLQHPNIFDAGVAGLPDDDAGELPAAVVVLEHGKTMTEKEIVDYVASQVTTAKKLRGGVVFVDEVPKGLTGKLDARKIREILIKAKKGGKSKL
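Biochemical qHTS of compounds, final roughly 60 µM downward over six points, against 10 nM purified firefly luciferase using Km concentrations of substrates (10 uM D-luciferin, 10 uM ATP) in Tris acetate pH 7.5 buffer; luminescence output.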
SMN2 splice up: qHTS Assay for Enhancers of SMN2 Splice Variant Expression; 210,000 tested, 2.8% active; HEK293 SMN2-luciferase splicing reporter, luminescence, 30-36 h; Potency, µM (highest dose often 46.1 µM), for the others: at the highest dose activity change, positive = activation, hits mostly activators; note: % of control where 0% means no effect; nearly all actives have a fitted effect of over 55% in size
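HEK293 cells carry an SMN2 […]–luciferase reporter in which exon 7 inclusion puts luciferase in frame. Cells were plated 10-12 h before compound addition, then incubated 30-36 h at 37C. ONE-Glo luminescence was read; sodium butyrate at 4.5 mM final served as control.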
NPC1 promoter act: qHTS Assay for NPC1 Promoter Activators | Huh7 NPC1 promoter luciferase reporter, 24 h | Potency, µM (highest dose often 9.22 µM), for inactives: at the highest dose activation, actives largely listed as activators | 320,000 tested, 2.4% active | AID 485313, 2010; note: % of control where 0% means no effect; nearly all actives have a fitted effect of over 60% in size
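Compounds in DMSO were transferred onto Huh7 NPC1-luciferase reporter cells pre-incubated 2 h; after 24 h at 37 °C, Amplite reagent was dispensed and luminescence recorded 10 min later.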
ELG1 genotoxic: qHTS screen for small molecules that induce genotoxicity in human embryonic kidney (HEK293T) cells expressing luciferase-tagged ELG1 | HEK293T ELG1-luciferase reporter, luminescence, 16 h | Potency, µM (doses to about 46 µM), for the others: at the highest dose activity change, positive = activation, hits mostly activators | 330,000 tested, 1.3% active | AID 504466, 2011; note: % of control where 0% means no effect; nearly all actives have a fitted effect of over 60% in size
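HEK293T cells expressing luciferase-tagged ELG1 were exposed to compound or DMSO vehicle for 16 hr at 37 °C and 5% CO2. Luciferase activity was then measured with ONE-Glo after 30 min at room temperature.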
Active calls of the source: *; ? = inconclusive; . = no result shown. Calls come from the whole dose curve; as a rule, active = well fitted curve in the direction sought with a large enough effect; inconclusive = small, poorly fitted or top-dose-only effect, or another doubt; inactive = no such curve, though single readings can be large; an effect the other way counts as inactive or inconclusive. Potency is the fitted concentration of half-maximal effect.

SMILES	ELG1 DNA repair	Rab9 promoter act	FLuc modulator	SMN2 splice up	NPC1 promoter act	ELG1 genotoxic
CCOc1ccc(OCC(=O)NCCS(=O)(=O)N2CCN(c3ccccc3F)CC2)cc1	.	.	-6%	.	.	.
Cc1ccc2nc(-c3ccc(NC(=O)COCC(=O)O)cc3)sc2c1	?	?	1.2µM*	.	?	?
COc1ccc(COC(=O)Oc2ccc(CNC(C)=O)cc2OC)c([N+](=O)[O-])c1	30%	-2%	13µM*	.	-4%	0%
N/C(Cn1cncn1)=N\OC(=O)c1ccc(Cl)cc1	1%	2%	4%	-2%	-3%	4%
N#C/C(=C\c1ccc2c(c1)OCO2)C(N)=S	-2%	1%	-11%	.	0%	0%
COc1ccc(C(=O)Nc2nc3nccc(-c4ccccc4)n3n2)cc1	-11%	1%	9.5µM*	-25%	-3%	-3%
c1ccc(Oc2cc(-c3ccccc3)nc(-c3ccccc3)n2)cc1	?	2%	-4%	-14%	-6%	-1%
CC(=O)C1=C(NC(=O)c2ccc(F)cc2)CC2C1C2(C)C (centres undefined)	5%	13%	21µM*	-16%	1%	-4%
COc1ccc(C(=O)N2CCC[C@@]3(CCN(Cc4nccs4)C3)C2)cc1	.	.	.	-17%	.	.
O=C(Nc1cccc(F)c1)Nc1ccc(Cl)cn1	?	?	?	.	?	17%
Cc1cc(F)ccc1S(=O)(=O)N1CCC2(CC1)OCCN2S(=O)(=O)c1cccs1	?	3%	4%	.	-3%	6%
COc1ccc(-n2nc([N+](=O)[O-])c(=NCc3ccc4c(c3)OCO4)n2O)cc1	?	?	?	?	2.2µM*	?
COC(=O)c1ccccc1-c1ccc(/C=C2\C(=O)N(c3ccccc3)N=C2c2ccccc2)o1	16%	1%	-8%	-3%	2%	0%
Cc1nc(N2CCN(C(=O)c3ccco3)CC2)c2oc3ccccc3c2n1	?	-3%	-12%	-42%	-5%	-32%
CCOC(=O)/C(=N\Nc1ccccc1)S(=O)(=O)c1ccccc1	?	9%	-8%	-6%	8%	1%
Cn1c(=O)c(C(=O)NCc2ccccc2)c(O)c2ccccc21	17%	?	17µM*	.	?	-1%
C=CCNCCCCOc1ccc(OCc2ccccc2)cc1	?	?	17µM*	24%	?	13µM*
COc1ccccc1Nc1nnc(SCC(=O)c2cc(C)n(CC3CCCO3)c2C)s1 (centres undefined)	?	-5%	?	-18%	-4%	-4%
O=C(NCc1ccccc1)c1ccc(NC(=O)c2nsc3ccccc23)cc1	.	.	6µM*	.	.	.
Cc1ccc(NC(=O)C2COc3ccccc3O2)c(C)c1 (centres undefined)	?	4%	?	.	27%	11%
Cc1oc(-c2ccccc2)cc1C(=O)Nc1cccc(C(=O)O)c1	?	19%	?	.	14%	?
COc1ccc(Br)cc1C1Nc2cccc3cccc(c23)N1	-9%	23%	-20%	.	?	?
C[C@]12c3[nH]c4ccc(Cl)cc4c3CCN1C(=O)[C@@H](CC(=O)NCCc1ccccn1)C[C@@H]2C(=O)N1CCCCC1	7.3µM*	.	.	.	.	-2%
COc1ccccc1NC(=O)Nc1ccc(F)c(F)c1	-4%	18%	17µM*	28%	12%	1%
Cc1ccccc1S(=O)(=O)Oc1ccc2ccc(O)cc2c1	?	-3%	17µM*	.	26%	8%
COc1ccc(Nc2c3c(nc4c(-c5ccccc5)c(C)nn24)CCC3)cc1	15µM*	-1%	-2%	-26%	0%	-5%
Cc1noc(C)c1-c1nccc(NCc2cccnc2)n1	.	.	.	30%	.	.
